Hits are enriched below; roughly 1.7% of the tested compounds scored in any of these assays.
LYPLA1 counter: counter-screen for PME1 inhibitors: inhibitors of human LYPLA1; recombinant LYPLA1, FP-Rh probe fluorescence polarization; inhibition, % at 5.9 µM; 0.16% of 320,000 active; AID 2174;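 active = inhibition above the mean of all tested compounds plus 3 SD, set per campaign, cut at about 14% in these data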;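 also: inhibitors block serine hydrolase probe labeling of LYPLA1 so polarization falls; 0% = enzyme with DMSO and 100% = wells lacking LYPLA1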
Target sequence (O75608 whole entry, looked up): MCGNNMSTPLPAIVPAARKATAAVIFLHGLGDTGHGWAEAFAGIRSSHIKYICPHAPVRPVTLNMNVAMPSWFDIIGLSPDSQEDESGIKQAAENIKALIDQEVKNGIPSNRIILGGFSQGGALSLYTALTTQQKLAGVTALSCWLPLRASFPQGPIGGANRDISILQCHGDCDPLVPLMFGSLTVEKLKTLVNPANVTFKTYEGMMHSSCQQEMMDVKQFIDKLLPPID
LYPLA2 inh: LYPLA2 (human) inhibition in PME1 counter-screen. recombinant LYPLA2, FP-Rh probe fluorescence polarization. AID 2177. inhibition, % at 5.9 µM. O95372. 0.38% of 320,000 active;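 active = inhibition above the screen-wide mean plus 3 SD, limit set per campaign, cut at about 26% in these data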;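 also: 0% = LYPLA2 with DMSO and 100% = wells lacking LYPLA2 enzyme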
Target sequence (O95372 whole entry, looked up): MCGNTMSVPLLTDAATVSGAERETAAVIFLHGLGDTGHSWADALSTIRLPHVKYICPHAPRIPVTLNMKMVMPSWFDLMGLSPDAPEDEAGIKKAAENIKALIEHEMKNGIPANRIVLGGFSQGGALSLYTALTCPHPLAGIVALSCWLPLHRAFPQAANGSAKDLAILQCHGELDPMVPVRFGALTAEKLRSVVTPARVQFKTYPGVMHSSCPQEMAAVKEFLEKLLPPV
PREPL inh: inhibitors of human prolyl oligopeptidase-like enzyme PREPL | Q4J6C6 | recombinant PREPL, fluorescence polarization activity-based probe | inhibition, % at 5.96 µM | 0.68% of 320,000 active; in the data active = inhibition above about 43%;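 also: 0% = enzyme with DMSO and 100% = wells lacking enzyme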
Hck-Nef inh: inhibitors of human Hck kinase activated by Nef; P08631; Recombinant Hck-YEEI plus Nef, Z-Lyte FRET kinase assay; inhibition, % at 20 µM; 0.68% of 220,000 active;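 active = Hck-Nef kinase inhibition above about 50%, limit read from the data; inactive = inhibition below that limit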;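 also: 0% = DMSO with Hck plus Nef and 100% = Hck alone without Nef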
Rin1-Abl PPI inh: blocks binding of human Rin1 to Abl | AID 588664 | inhibition, % at 7.35 µM | 0.4% of 360,000 active | TR-FRET Rin1/Abl binding, biochemical; in the data active = inhibition above about 5%, passing the limit was not always enough
p97 ATPase inh: inhibitors of human p97 ATPase; P55072; recombinant p97 ATPase, Kinase-Glo ATP luminescence, 3 h; inhibition, % at 8 µM; 0.42% of 220,000 active; AID 1481; in the data active = inhibition above about 15%;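 also: 0% = DMSO vehicle and 100% = wells lacking enzyme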
Hck Nef conf: Hck-Nef kinase inhibition, confirmation; shares compounds with Hck-Nef inh; 28% of 1,300 active; Recombinant Hck-YEEI:Nef, Z-Lyte FRET kinase assay; calls only at 10 µM;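 active = average inhibition of at least 50%, with Z-scores no higher than 3 in both the phospho-tyrosine peptide and fluorescence counterscreens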
* = called active by the depositor; i = inactive; / = not tested or not shown; + = active, no number.

SMILES	LYPLA1 counter	LYPLA2 inh	PREPL inh	Hck-Nef inh	Rin1-Abl PPI inh	p97 ATPase inh	Hck Nef conf
O=C(Nc1ccc(Cl)cc1)Nc1nnc(-c2ccncc2)s1	-4.9	-2.5	0.3	11.9	0.2	6.5	/
O=C(Nc1ccc2oc(=O)ccc2c1)c1ccc(-c2cccc([N+](=O)[O-])c2)o1	-0.8	-5.9	10.3	66.2*	0.9	-2.3	i
O=[N+]([O-])c1ccc(-c2nn(-c3ccccc3)cc2/C=N/n2c(-c3ccncc3)n[nH]c2=S)cc1	1.6	-0.8	10.7	53.6*	-7.8	3.8	i
O=C(N/N=C/c1c[nH]c2ccccc12)c1cc(-c2ccccc2)n[nH]1	0.0	3.2	12.6	19.2	0.1	3.9	/
CC(=O)N1CCN(c2nnc(-c3ccccc3)c3ccccc23)CC1	-2.9	7.2	-8.1	/	-2.6	/	/
CC(C)CC(=O)O/N=C1\C(=O)N(Cc2ccc(Cl)cc2)c2ccc([N+](=O)[O-])cc21	9.5	43.5*	9.4	0.8	/	-0.8	/
O=C(C[n+]1ccccc1)NNc1ccccc1	1.8	5.7	3.0	/	1.3	/	/
O=C(Cn1cnc([N+](=O)[O-])c1)c1ccc(Cl)cc1	-2.2	3.0	10.8	/	1.6	/	/
O=C(NCc1ccccc1C(F)(F)F)c1cccc2c1C(=O)c1ccc(N3CCC(N4CCCCC4)CC3)cc1S2(=O)=O	/	/	/	/	-11.6	/	/
O=C(Cn1c2ccc(F)cc2c2nc3n(c(=O)c21)CCS3)Nc1ccccc1C(F)(F)F	-0.6	-8.7	-0.9	89.2*	-3.1	1.4	i
COc1ccc(OC)c2sc(NC(=O)CCSc3ccccc3)nc12	-4.2	-2.4	10.9	3.9	-7.7	4.8	/
Nc1nc(N)nc(-c2cccc(Cl)c2Cl)n1	1.2	-2.9	6.0	/	1.7	/	/
O=C(CSc1ccc(Cl)cc1)Nc1ccc(C2SCCS2)cc1	-2.6	-2.2	-6.2	11.1	-0.8	3.8	/
CN(C(=O)COC(=O)CSc1ccccc1)c1c(N)n(Cc2ccccc2)c(=O)[nH]c1=O	/	/	/	/	0.6	/	/
CN(C)c1ccc(CNC(=O)CN(C)S(=O)(=O)c2ccc3c(c2)c(=O)n(C)c(=O)n3C)cc1	-1.1	-4.6	10.4	/	0.5	/	/
C=CCNc1nc2c(c(=O)[nH]c(=O)n2C)n1CC(O)COc1ccc2ccccc2c1 (stereo not given)	/	/	/	/	-1.4	/	/
NCCCCCC(=O)N/N=C/c1coc2ccccc2c1=O	-1.9	-1.3	13.8	84.0*	-4.9	-3.9	+
C=CCOc1ccc(/C=C2\SC(=S)N(C(C(=O)O)c3ccccc3)C2=O)cc1 (stereo not given)	/	/	/	50.5*	-4.0	-7.8	+
O=C1/C(=C/c2ccco2)CCc2ccccc21	-0.5	7.5	-2.6	100.1*	-1.3	1.4	i
COc1ccc(CNC(=O)Cc2c(C(=O)O)[nH]c3ccccc23)cc1	-3.1	1.8	19.8	0.1	-0.8	3.6	/
O=C(Cc1ccc(F)cc1)N1CCN(c2ccc(F)cc2)CC1	1.4	0.3	-4.4	/	0.8	/	/
O=C1N=C(N2CCOCC2)S/C1=C\c1cccs1	-0.4	3.9	-2.0	24.0	-0.7	4.7	/
N=c1n(CCN2CCCCC2)c2ccccc2n1CC(O)c1ccc(Cl)c(Cl)c1 (stereo not given)	5.3	3.1	49.9*	5.3	-0.9	-1.6	/
CCOc1cc(C2c3c(oc4ccccc4c3=O)C(=O)N2c2nccs2)ccc1O (stereo not given)	1.8	1.1	14.9	84.5*	-4.1	7.1	i
COc1cc(OC)c(/C=N/NC(=O)c2ccc(NC(C)=O)cc2)cc1Br	/	/	/	55.2*	1.1	1.3	i
SMILES	LYPLA1 counter	LYPLA2 inh	PREPL inh	Hck-Nef inh	Rin1-Abl PPI inh	p97 ATPase inh	Hck Nef conf
COc1ccccc1CN(Cc1nc2ccccc2c(=O)[nH]1)S(=O)(=O)c1ccc2ccccc2c1	-13.1	-21.1	-10.6	109.6*	3.3	-7.3	i
CN(C(=O)c1ccc(NC(=O)Cc2ccc(NC(=O)C3CCN(C(=O)C4CC4)CC3)cc2)cc1)C1CCCC1	/	/	/	/	-4.3	/	/
COc1cc(NS(=O)(=O)c2ccc(NC(=S)NC(=O)c3sc4ccccc4c3Cl)cc2)nc(OC)n1	-3.1	5.1	-2.1	62.9*	-14.6	7.1	+
Cc1ccc(CNC(=O)C(=O)NCC2OCCN2S(=O)(=O)c2ccc(Br)cc2)cc1 (stereo not given)	6.1	13.1	3.3	/	-0.2	/	/
O=C(c1cc(COc2ccc(F)cc2Cl)on1)N1CCCCCC1	3.3	7.2	15.0	/	2.3	/	/
O=c1[nH]ncc(N/N=C\c2cccs2)c1Cl	-1.6	-1.2	-19.7	58.7*	-7.9	5.2	+
CCOc1ccc(C(=O)NCC(=O)N2CCC3CCCCC3C2)cc1OCC (stereo not given)	4.0	6.2	6.6	/	1.8	/	/
O=c1[nH]c2ccc(N=Cc3c(O)ccc4cc(Br)ccc34)cc2[nH]1	/	/	/	62.7*	-6.4	3.0	+
Cc1ccc(CNC(=O)COC(=O)c2cc(=O)[nH]c3ccccc23)cc1	/	/	-14.2	/	-0.1	/	/
O=C(O)c1ccc(-c2ccc(/C=C3\NC(=O)N(Cc4ccc(Cl)cc4)C3=O)o2)cc1Cl	/	/	/	52.5*	0.8	1.0	i
O=C1CSC(=S)N1	-1.6	0.6	3.3	/	3.8	/	/
COc1cc2nc(Cl)nc(N3CCOCC3)c2cc1OC	2.7	0.2	-3.0	68.7*	-1.2	1.9	i
COc1cc2c(cc1OC)CN(c1nc(-c3cccnc3)nc3ccccc13)CC2	-6.1	-9.5	-2.9	67.9*	-6.3	0.9	+
CCc1ccc(/C=N/Nc2ncnc3nc[nH]c23)cc1	1.9	2.7	11.7	94.9*	-0.8	-5.4	+
COC(=O)c1sc(NC(=O)/C=C/c2ccccc2Cl)nc1C	-3.5	-12.4	-5.3	66.2*	0.3	2.6	i
COc1cccc(Nc2ncc(C#N)c(N)n2)c1	-3.0	0.4	-0.2	56.6*	-1.9	11.4	+
COc1ccc(C(=O)Nc2ccccc2-c2nnn(CC(=O)Nc3ccc4c(c3)OCCO4)n2)cc1	-1.5	7.3	15.0	59.5*	3.7	2.4	i
COc1ccccc1/C=N\Nc1cn[nH]c(=O)c1Cl	-4.1	-1.6	-4.9	61.1*	-2.9	1.2	i
CC1=C(C(=O)OCC2CCCO2)C(c2ccc(C)cc2)C2=C(CCCC2=O)N1 (stereo not given)	-2.4	1.7	-1.9	63.2*	-8.3	-0.6	i
Cc1ccc(C(=O)NC(C)c2nc3ccccc3n2CC(=O)Nc2c(C)cc(C)cc2C)cc1 (stereo not given)	2.5	0.3	8.9	57.5*	/	-2.0	i
COc1cc2ncnc(NCc3ccco3)c2cc1OC	3.0	5.3	-3.7	52.9*	-0.9	0.7	i
CN1C(=O)/C(=C/c2cn(CC(=O)N3CCCCC3)c3ccccc23)c2ccccc21	0.1	-6.7	44.6*	1.0	/	2.5	/
C/C(=N\NC(=O)c1cccc(N/N=C(\C)c2cc(O)ccc2O)c1)c1cc(O)ccc1O	-22.5	-16.2	22.0	57.4*	-0.4	7.4	i
O=C1Cc2cc(NS(=O)(=O)c3cc(F)ccc3F)cc3c2N1CCC3	2.7	4.5	-5.7	/	0.5	/	/
NS(=O)(=O)c1ccc(N=C2C(=O)Nc3ccccc32)cc1	-1.5	0.8	0.7	12.2	-1.5	6.6	/
